Pf growth 48h: inhibits P. falciparum growth in the first generation, 48 h. P. falciparum luciferase growth in erythrocytes, 48 h. Potency, µM (doses to about 28.7 µM), for the others: at the top dose activity change, negative = inhibition, actives largely listed as inhibitors. 310,000 compounds, 5.9% hits; also: potency is read from the fitted curve at half-maximal effect; % is scaled to controls: 0 for no effect and ±100 for the full control effect
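Luminescence readout; reporter = integrated firefly luciferase in P. falciparum. RBC culture at 2% hematocrit, 0.1% parasitemia final, 37 C/5% CO2; decreased signal taken as growth inhibition.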
HCMV inh: human cytomegalovirus inhibition; HFF cells, HCMV-luciferase reporter, 72 h; active compounds read low; activity change, negative = inhibition, % at 57.5 µM; 410,000 compounds, 4.5% hits; AID 1259415; in the data active = activity change below about -60%; inconclusive = no clear call, values can overlap the other calls; inactive = above about -39%; also: % is scaled to controls: 0 for no effect and ±100 for the full control effect
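Inhibition of viral replication was scored as loss of reporter luminescence in HFFs infected with HCMV-luciferase (MOI 1 PFU/cell) for 72 h; compounds tested at 2 doses, normalized to buffer and Salinomycin controls.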
Cycloheximide cs: counter-screen for Shiga toxin inhibitors: cycloheximide protein synthesis inhibition | cell reporter, cycloheximide protein synthesis inhibition counterscreen | max response, % | 300,000 compounds, 12% hits | AID 2314; in the data active = max response mostly above about 13%, no sharp cut-off; inactive = mostly below about 14%; also: read at 38.3 µM for the half of the compounds with a filed dose; 0% is about no effect
Shiga toxin inh: blocks Shiga toxin action in Vero cells | Vero cells, Shiga toxin protein synthesis inhibition reporter | inhibition, % at 38.7 µM | 290,000 compounds, 9.2% hits; in the data active = inhibition mostly above about 28%, no sharp cut-off; inactive = mostly below about 43%; also: 0% is about no effect
Pf growth 96h: P. falciparum growth inhibition at 96 hour, primary screen for plastid delayed-death inhibitors | P. falciparum luciferase reporter growth, 96 h | Potency, µM (highest dose often 28.7 µM), inactives show at the top dose activity change, negative = inhibition, usual class: inhibitors | 320,000 compounds, 6.9% hits | AID 504834; also: potency is read from the fitted curve at half-maximal effect; % is scaled to controls: 0 for no effect and ±100 for the full control effect
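Delayed-death screen, second-generation endpoint: infected erythrocytes, 2% hematocrit, 0.05% parasitemia final; 96 hours at 37 C, 5% CO2; luciferase detection reagent; luminescence decrease equals reduced growth.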
HCV inh: inhibitors of hepatitis C virus infection. Huh7.5.1 HCVcc-Cre infection, luciferase reporter, 44 h. Potency, µM (doses to about 41.8 µM), inactives show at the highest dose activity change, negative = inhibition, actives largely listed as inhibitors. 340,000 compounds, 3.4% hits. AID 651820; also: potency is read from the fitted curve at half-maximal effect; % is scaled to controls: 0 for no effect and ±100 for the full control effect
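HCVcc-Cre virus at an moi near 0.5 was added right after compound to cells cultured 4 h from seeding (1,000 cells/well). Luciferase activity was determined 44 h later, 15 min after substrate addition at RT.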
An asterisk follows results filed as active; i = inactive; ? = inconclusive; nt = no result shown. Shown are actives, neighbours in structure and some others; about 21% of the full set was active somewhere. Unless noted, calls follow the shape of the dose curve; as a rule, active = well fitted inhibition curve with a large enough effect; inconclusive = small, poorly fitted or top-dose-only effect, or another doubt; inactive = no such curve, though single readings can be large or run the other way.

SMILES | Pf growth 48h | HCMV inh | Cycloheximide cs | Shiga toxin inh | Pf growth 96h | HCV inh
Cc1nc(NC(=O)C2CC2)sc1C(=O)NC1CCCCC1 | ? | -16 | -2 | -13 | -8% | -5%
Cn1c(SCCCC(=O)c2ccccc2)nnc1-c1ccncc1 | -17% | 36 | -4 | 27 | -1% | 8%
Cc1ccc(C(=O)NCCNS(=O)(=O)c2ccccc2)cn1 | 13% | -20 | -3 | 23 | ? | 14%
O=C(OCc1nnc(-c2ccc(Br)cc2)o1)c1ccco1 | 14% | -10 | 28* | 40 | ? | 24%
N#CC1=C(N)NC(SCC(=O)c2ccc(Cl)cc2)=C(C#N)C12CCCC2 | ? | 1 | 6 | 26 | nt | ?
OC(COC(c1ccc(Cl)cc1)c1ccc(Cl)cc1)CN1CCN(c2ccccn2)CC1 (centres undefined) | ? | 11 | -5 | -3 | ? | 8.9µM*
Cc1ccc(NC(=O)C2C3C=CC4(O3)C2C(=O)N(CCN2CCOCC2)C4C(=O)NC2CCCCC2)cc1C (centres undefined) | -5% | -13 | -11 | -2 | ? | ?
Nc1c2c(nc3ccccc13)N(C1CCCCC1)CC2 | 13µM* | -20 | -4 | -7 | 2% | 0.32µM*
N#Cc1ccc(CN2CCN(C(=O)c3cc(C4CC4)nn3-c3ccccc3)CC2)cc1 | ? | -15 | nt | nt | ? | ?
O=C(Nc1ccccn1)c1ccc(S(=O)(=O)N2CCCCCC2)cc1 | 13% | 43 | nt | nt | 62% | -14%
Cc1ccc(SCc2c(C(=O)N/N=C/c3ccoc3)nnn2-c2nonc2N)cc1 | 15% | -35 | -4 | -11 | 9% | -1%
CC(C)Nc1nc(NC(C)C)nc(N(C#N)CCOc2ccc(Cl)cc2Cl)n1 | 10µM* | 10 | 2 | 1 | ? | ?
CN(C)CCCNc1ncnc2oc(-c3ccccc3)c(-c3ccccc3)c12 | 17µM* | ? | -5 | -13 | 13µM* | 3.5µM*
Cc1nc2c(C(=O)NCCc3ccc(Cl)cc3)c[nH]n2c(=O)c1Cc1ccc(Cl)cc1 | nt | 40 | nt | nt | nt | nt
CN1C=CC(=CC=C2C=CC(=O)C=C2)C=C1 | 4.7µM* | 2 | -4 | 1 | 1.9µM* | ?
COc1nnc(-c2ccc(N3CCOCC3)c(NC(=O)c3ccccc3)c2)c2ccccc12 | nt | ? | 1 | -11 | ? | -30%
CCCN(C(=O)c1ccc2c(SCC(=O)O)c3c(nc2c1)CCC3)c1cccc(C)c1 | 0% | -60* | -2 | -4 | -22% | 12%
CCc1nc(SCc2nc3ccccc3[nH]2)c2oc3ccccc3c2n1 | nt | ? | 14* | 8 | ? | 7.9µM*
C=C1CCC(C)C(C)(CCC2=CCOC2=O)C/C=C\C=C/1C(=O)O (centres undefined) | -1% | 15 | 0 | -8 | -11% | 22%
COc1cc(C(=O)NCCCOC(C)C)ccc1OC1CCN(C(C)=O)CC1 | 7% | 37 | 2 | -4 | ? | -1%
C=CC(=O)N=c1sc2ccccc2n1-c1ccccc1 | 35% | 47 | -1 | -4 | ? | 11µM*
COc1ccc(C(=O)Nc2ccncc2)cc1OC | 1% | -2 | 18 | -21 | nt | -22%
Nc1ccn([C@@H]2O[C@H](CNCc3ccc(C#CCCO)cc3)[C@@H](O)[C@H]2O)c(=O)n1 | nt | -5 | nt | nt | nt | nt
Cc1ccc(SCc2cn3cccnc3n2)cc1 | 85% | 73 | 41* | 57* | 100% | -10%
COc1ccc(CNC(=O)c2cnc3sc4cc(OC)ccc4n3c2=O)cc1 | nt | 2 | nt | nt | nt | nt
SMILES | Pf growth 48h | HCMV inh | Cycloheximide cs | Shiga toxin inh | Pf growth 96h | HCV inh
CCC[C@@H]1C[C@@H](C(=O)N[C@@H]([C@H]2O[C@H](SC)[C@H](O)[C@@H](O)[C@H]2O)[C@@H](C)O)N(C)C1 | 2.7µM* | nt | 5 | -5 | 0.17µM* | nt
Cc1ccc(NC(=S)NC(=O)Cc2ccccc2)c(O)c1 | 7% | 5 | 32* | 29 | -9% | 16%
CCCCCCc1cc2cc(C(=O)Nc3cccc(OC)c3)c(=O)oc2cc1O | ? | -88* | 2 | 13 | 18% | ?
COCCNc1c2c(c(C#N)c3nc4ccccc4n13)CCCC2 | 1.7µM* | ? | -1 | 3 | ? | ?
O=C(CN1C(=O)c2ccccc2C1=O)NC1CCS(=O)(=O)C1 (centres undefined) | nt | 2 | nt | nt | nt | nt
Cc1cc(C(=O)N2CCCC(C(=O)c3cccc(C(F)(F)F)c3)C2)nc(C)n1 (centres undefined) | -11% | -21 | 11 | -16 | ? | -1%
Cc1ccc(-c2nn(-c3ccccc3)cc2C(=O)N2CCOCC2)cc1 | -19% | -7 | -3 | -29 | 2.3µM* | -18%
O=C(CSc1ncc(-c2ccccc2)nn1)NCc1ccco1 | 0% | -20 | -2 | -4 | 6% | -8%
O=C(c1ccc(Br)o1)N1CCN(c2ccc(F)cc2)CC1 | -21% | -35 | -2 | -8 | nt | -2%
CCOC(=O)c1cc(-c2csc(Nc3ccccc3Cl)n2)on1 | 3% | 14 | -3 | -20 | 40% | 29%
Cc1ccc(-c2nnc(CSc3nncn3N)o2)cc1 | 34% | 3 | 19* | 35 | 40% | 30%
CC1=C(C(=O)Nc2ccccc2)C(c2ccc(C)o2)n2c(s/c(=C\c3ccco3)c2=O)=N1 (centres undefined) | 13µM* | 5 | 7 | 35 | ? | ?
O=C1CN(C(=O)CSc2nc3ccccc3c(=O)n2CC2CCCO2)c2ccccc2N1 (centres undefined) | -21% | -33 | 12 | -2 | ? | -19%
CCn1cc(C2CC(=O)NC2=O)c2ccccc21 (centres undefined) | -14% | -21 | 0 | -10 | -12% | 10%
Cc1c(N=NC2=C(O)CC(C)(C)CC2=O)c(=O)n(-c2ccccc2)n1C | -21% | -3 | -1 | -13 | 2.1µM* | 6%
CCOC(=O)c1ccc(NC(=O)CN2C(=O)CN(C(C)=O)C2=S)cc1 | 5% | -8 | 4 | -18 | -12% | -2%
C=C(C)CSc1nnc(-c2ccc(OC)cc2)n1N | 47% | 129 | 45* | 53* | 30% | -3%
CCOc1ccccc1-c1nc(CN2CCCN(C(=O)c3ccco3)CC2)c(C)o1 | ? | -101* | -2 | -10 | -28% | nt
COc1ccc2c(c1OC)c(=O)n1c3ccc(OC(C)C(=O)NCCN4CCOCC4)cc3c3ccnc2c31 (centres undefined) | ? | -3 | -3 | -5 | 3.7µM* | ?

Assay outcomes as filed in PubChem BioAssay.
